This assay addresses FASN. Put plainly: pooled miR-30 sensor sort-seq; sequence = guide strand. The note with it: shRNA.
On to TTCTTTGATGCACTGTCCCCTC, for which the sensor-assay potency score (higher = more potent) was -0.75.
In turn, TAGAGGTGCTGAGCCAGCGGGC showed a sensor-assay potency score (higher = more potent) of -1.55.
The result for TTTCTCACAGATACGCTCCATG reads -0.419.
The sequence TTCAGGAAGATAGCCATGCCGA yielded a sensor-assay potency score (higher = more potent) of -1.28.
The same measure for ATAGGTGACTTCCAGCAGCAGC: -1.01; for TTGAGCTCCTGCAGCAGTGGGG: -0.482; for TTGCACACCAGGAGGTCGGCGC: -0.835.
The same measure for TTCAGCTTGCCGGACCGCCGGG: -0.801; for TTCCTCGGAGTGAATCTGGGTT: 0.14; for TAGCCCACGAGTGTCTCGGGGT: -0.532.
The same measure for TTCTCTGACACCTCGAAGGCAC: -0.474.
In turn, TTGACAGCAGCCAAGTCGCGGA returned a sensor-assay potency score (higher = more potent) of -0.675.
The result for TACTTTCCCGTCGCATACCTGG reads -1.06.
The result for TTGATGATCAGGTCCACGGCGG reads 0.0156.
In turn, TAGTAGACCGTGCAGAGCTGGG showed a sensor-assay potency score (higher = more potent) of -0.853.
Further: reference of the scale not given here.
